The source of these data is PubChem BioAssay (NCATS).

The structures appear in SMILES notation. Inconclusive results are not listed. Entries that show only a call come without a potency. Active and inactive are the calls of the source. Calls follow the shape of the full dose curve.

The nature of this assay: S16 Schwann cell PMP22 intronic element beta-lactamase assay (AID 624044). Also: nearly all actives have a fitted effect of over 15% in size. The following applies: S16 rat Schwann cells, PMP22 element beta-lactamase FRET, 24 h; series mostly up to 38.3 µM. In a few lines:
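Beta-lactamase reporter under a PMP22 intronic regulatory element in stable S16 rat Schwann cells; 24 h compound exposure. 460 nm blue signal normalized between DMSO (0%) and potassium clavulanate, with 535 nm FRET tracking viability; curves classed by r2 and response.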
In the case of `O=C1CN=C(c2ccccc2)c2cc(Cl)ccc2N1CC1CC1`, the Potency entry is “inactive”.

As for `CC(C)(O)C1C2OC(=O)C1C1(O)CC3OC34C(=O)OC2C14C` (centres undefined), the Potency entry is “inactive”.

As to `CN1[C@@H]2CC[C@H]1CC(OC1c3ccccc3CCc3ccccc31)C2` (some centres undefined), the Potency result is “inactive”.

As for `O=C(OCCN1CCCCC1)C(O)(c1ccccc1)c1ccccc1`, the Potency entry was “inactive”.
